HSP90 refold inh: HSP90 inhibitors, primary screen, cell lysate, luminescence | 290,000 compounds, 0.91% hits | Rabbit reticulocyte lysate, luciferase refolding luminescence, 3 h | inhibition, % at 5.6 µM | AID 1789, 2009 | Heat shock protein HSP 90 (rabbit reticulocyte lysate; luciferase refolding);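 active = inhibition above the screen-wide mean plus 3 SD, computed separately per campaign, cut at about 16% in these data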;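 note: 0% = DMSO wells and 100% = 60 µM geldanamycin wells; inhibitors lower the luminescence because luciferase stays unfolded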
HSF1 activator: HSF-1 activators, primary screen, NIH3T3-HGL cells, MG132 stress, luminescence, single point. NIH3T3-HGL HSF-1 luciferase reporter, 8 h; 100% = twice DMSO control signal. activation, % at 9 µM. 300,000 compounds, 1.7% hits. AID 504408, 2011;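 active = mean replicate activation of at least 50% with a set share of replicates each reaching 50%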;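 note: 0% = median of the neutral control wells and 100% = twice that signal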
MPTP inh: mitochondrial permeability transition pore inhibitors, primary screen, biochemical, isolated mouse mitochondria, absorbance. Ca2+ swelling absorbance, 30 min. inhibition, % at 10 µM. 360,000 compounds, 1.4% hits;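 active = inhibition of 50% or more, scaled per plate between neutral and stimulator controls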;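 note: 0% = DMSO wells given calcium and 100% = 1 mM EGTA wells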
dFosB act-1: activators of delta FosB homodimer, primary screen, biochemical, fluorescence polarization, TAMRA-CDK5 oligo, single point; Protein FosB (Mus musculus), P13346; purified delta FosB; percent of positive-control signal above neutral wells; activation, % at 25 µM; 340,000 compounds, 0.99% hits; AID 493131, 2011;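 active = mean activation above about 17%, with every replicate also reaching it, limit read from the data, passing the limit was not always enough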
Target sequence (P13346 whole entry, looked up): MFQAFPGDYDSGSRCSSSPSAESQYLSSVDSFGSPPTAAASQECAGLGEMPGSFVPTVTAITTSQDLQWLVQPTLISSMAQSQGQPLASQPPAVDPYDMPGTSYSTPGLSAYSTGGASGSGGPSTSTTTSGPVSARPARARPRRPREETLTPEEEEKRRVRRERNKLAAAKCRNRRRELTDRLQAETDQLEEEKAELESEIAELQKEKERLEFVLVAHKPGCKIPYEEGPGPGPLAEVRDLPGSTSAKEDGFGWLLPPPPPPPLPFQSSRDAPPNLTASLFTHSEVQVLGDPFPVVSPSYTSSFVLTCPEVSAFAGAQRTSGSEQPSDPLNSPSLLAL
HSF1 inhib: HSF1 inhibitors in luciferase reporter cells, primary screen, cell-based, NIH3T3, luminescence. NIH3T3-HGL HSE-luciferase, MG132-induced, luminescence 8 h; active compounds read low. 300,000 compounds, 0.77% hits. activity change, negative = inhibition, % at 7.5 µM (by protocol);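 active = more than half of replicate wells show activity change below -50%, luminescence cut by over half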;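 note: luciferase reports HSF-1 transcriptional activity via heat shock element; 0% = median of DMSO wells and -100% = zero luminescence signal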
Platelet DG rel: inhibitors of platelet dense granule secretion, primary screen, cell-based, MLPCN, human platelets; inhibition, %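 (compounds screened at 7.5 µM in platelet-rich plasma)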; 300,000 compounds, 0.22% hits; human platelet-rich plasma, SFLLRN dense granule ATP release, luminescence;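 active = mean replicate score, as percent of positive control, at or above 50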
dFosB act-2: activators of mouse delta FosB DNA binding, confirmation, biochemical, fluorescence polarization, TAMRA-CDK5 oligo, cherry-picked samples. 2,400 tested, under 10 active. activation, % at 24.9 µM. purified delta FosB; normalised: neutral wells 0, positive control 100. shares compounds with dFosB act-1;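 active = highest replicate activation at or above 34% and every replicate reaching that threshold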;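 note: higher polarization means more probe DNA bound by delta FosB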
* hit, by the source's call; ? = inconclusive; · = no result shown. Rows were chosen to be rich in hits. Some 4.9% of all compounds tested hit in one or more screens of this group.

SMILES | HSP90 refold inh | HSF1 activator | MPTP inh | dFosB act-1 | HSF1 inhib | Platelet DG rel | dFosB act-2
COc1ccc(-n2nc(C(=O)NCC(=O)Nc3cc(OC)c(OC)c(OC)c3)c3ccccc3c2=O)cc1OC | 0 | -40 | 0 | 24* | -44 | 1 | -2
COc1cc(C(=O)Nc2nnc(-c3sccc3C)s2)cc(OC)c1OC | 1 | 8 | 2 | 17* | -2 | 6 | 6
COc1ccccc1/C=N/NC(=O)c1cccc2ccccc12 | 2 | -8 | -1 | 37* | 5 | -4 | 2
C(=N\Nc1nc(Nc2ccccc2)nc(Nc2ccccc2)n1)/c1cccnc1 | 2 | 6 | 1 | 65* | -10 | 7 | 0
CCCN(CCC)CCCNC(=S)Nc1ccc2nc(N3CCCC3)cc(C)c2c1 | -4 | 4 | 1 | 36* | 2 | 6 | ?
COc1ccc(CC(=O)Nc2ccc(-c3noc(-c4cc(OC)c(OC)c(OC)c4)n3)cc2)cc1 | 5 | · | -5 | 21* | · | · | 11
CCOC(=O)C(CC)n1cnc2c(nnn2-c2cccc(OC)c2)c1=O (configuration not stated) | 0 | 11 | 1 | 5 | -2 | 3 | ·
CCc1cc2ccc(OC)cc2nc1SCC(=O)Nc1cc(C)on1 | 1 | -19 | -1 | 111* | -12 | 0 | 0
O=C(Nc1ccc2c(c1)COC2=O)c1ccc(Cl)c(Cl)c1 | -1 | 29 | 2 | 38* | 16 | 4 | 6
CCN(CC)CCCNC(=O)c1ccc2c3n(nc2c1)-c1ccc(Cl)cc1CO3 | · | 15 | -1 | 34* | 3 | 1 | -3
Cc1cccc(C)c1NC(=O)C(CCc1ccccc1)n1c(=O)c(-c2cc3ccccc3[nH]2)nc2ccccc21 (configuration not stated) | · | · | 3 | · | · | · | ·
Cc1oc(-c2cccc(Cl)c2)nc1CN1CCC(C(=O)NCCCN2CC(C)CC(C)C2)CC1 (configuration not stated) | -9 | 4 | 14 | -2 | -1 | -3 | ·
O=C(O)COc1ccc(C(NC(=O)c2c(F)cccc2F)NC(=O)c2c(F)cccc2F)cc1 | 1 | -2 | 0 | 4 | 1 | 2 | ·
Cc1ccc(NC(=O)Cn2nc(C)c([N+](=O)[O-])c2C)cc1Cl | -6 | 15 | -2 | 28* | 0 | 2 | 0
O=c1c2ccccc2cnn1Cc1n[nH]c(=S)n1-c1ccc(F)cc1 | 4 | -33 | 0 | 0 | -12 | 0 | ·
CN(C)CCCN(C(=O)c1cc(-c2cccs2)nc2ccccc12)c1nc2ccc(F)cc2s1 | 6 | 32 | 0 | 28* | 5 | 2 | 5
Cc1ccc(C)c(CC(=O)N2CCCCC2c2cc(C(=O)Nc3cccc(C#N)c3)no2)c1 (configuration not stated) | · | · | 0 | · | · | · | ·
Cc1cccc(CNC(=O)c2ccc(NC(=O)C3=CSCCO3)cc2)c1 | -5 | 1 | 0 | -7 | 11 | 4 | ·
COc1ccc(CCNCc2ccccc2N2CCCC2)cc1 | 4 | -7 | 1 | 1 | -2 | · | ·
O=C(N/N=C\c1cccc(Cl)c1)c1ccc(Cn2cc(Br)c([N+](=O)[O-])n2)o1 | 0 | 50 | -5 | 33* | 15 | -1 | -1
CCOC(=O)c1c(C)n(CC(O)CN(C)C)c2cc(Br)c(OC)cc12 (configuration not stated) | -1 | 8 | 0 | 31* | -2 | 2 | 2
O=C(CSc1nc(-c2ccccc2)cc(=O)[nH]1)NCc1ccc2c(c1)OCO2 | -1 | 19 | -2 | 49* | 8 | -1 | 3
N#Cc1ccc(C23CC4(C2)[C@H](CN(CC2CCCCC2)[C@@H]4c2ccccc2)C3c2ccc(Cl)nc2)cc1 (some centres not stated) | · | -4 | 2 | 25* | -6 | -2 | 0
O=C(/C=C/c1ccc(Cl)cc1)NC(=S)Nc1ccc(NC(=O)c2ccco2)cc1 | 0 | 64* | 1 | 85* | 32 | -14 | 0
Clc1cc2nc(-c3cccnc3Cl)[nH]c2cc1Cl | 2 | 55* | 2 | 35* | 26 | -5 | 6
SMILES | HSP90 refold inh | HSF1 activator | MPTP inh | dFosB act-1 | HSF1 inhib | Platelet DG rel | dFosB act-2
Cc1ccc(NC(=O)Cn2c(O)c(N=NC(=O)c3ccncc3)c3ccccc32)cc1 | -5 | 1 | 1 | -6 | -5 | 7 | ·
O=C(CSc1ncnc2[nH]ncc12)Nc1nc(-c2ccc(F)c(F)c2)cs1 | -3 | -14 | 14 | 33* | -6 | -4 | -1
COc1ccc(C2CC(c3ccccc3)=NN2C(=O)COC(=O)c2cc(S(=O)(=O)N3CCOCC3)ccc2Cl)cc1 (configuration not stated) | -3 | -4 | -3 | 30* | 9 | -10 | 2
CCOC(=O)c1cccc(NC(=O)CCS(=O)(=O)c2ccc(Br)s2)c1 | 8 | -93 | 5 | 111* | -92* | 8 | 3
CC(=O)Nc1ccc(NC(=O)c2ccc(-c3ccc([N+](=O)[O-])cc3)o2)cc1 | 0 | 5 | 2 | 29* | -2 | -5 | 4
Cc1c(C(=O)Nc2ccc(S(N)(=O)=O)cc2)oc2ccc(Cl)cc12 | -6 | 6 | 1 | 27* | -7 | 0 | 2
CCO[C@H]1OC(C(N)=O)=C[C@@H](C2CC2)[C@@H]1CCCO | · | -6 | · | · | -6 | -3 | ·
COc1cc(COCC(O)CN2CCN(CCN3C(=O)c4cccc5cccc(c45)C3=O)CC2)cc(OC)c1OC (configuration not stated) | 0 | 115* | 3 | 37* | 88 | -7 | 1
Cn1cc(Br)c(C(=O)NNC(=O)Nc2ccccc2C(F)(F)F)n1 | -2 | 7 | -1 | -3 | 2 | 0 | ·
COc1cc(C(C)=O)ccc1OCC(=O)Nc1cc(S(=O)(=O)N2CCOCC2)ccc1N1CCCC1 | · | · | 0 | -10 | · | · | ·
CCN(CC)S(=O)(=O)c1ccc(N2CCOCC2)c(NC(=S)NC(=O)c2ccco2)c1 | 0 | 8 | 3 | -5 | -1 | -22 | ·
O=C(COC(=O)/C=C/c1cccc(Cl)c1)Nc1ccc2[nH]c(=O)[nH]c2c1 | · | -5 | -3 | 27* | 0 | · | 0
COc1cccc(N2CCN(C(=O)c3cccc(NC(=O)C4=C(C)OCCS4)c3)CC2)c1 | · | · | 1 | · | · | · | ·
CN1C(=O)Cc2cc(S(=O)(=O)N3CCN(c4ccccc4F)CC3)ccc21 | -4 | 10 | -1 | -11 | 4 | -10 | ·

Source: PubChem
